TSHR antagonist – antagonists of human thyroid stimulating hormone receptor. P16473. TSHR-expressing cells, TSH-stimulated cAMP HTRF, 2 h; hits give low values. activity change, negative = inhibition, % at 11.5 µM. hit rate 0.2% among 330,000;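 active = activity change below a set negative limit, meaning inhibition stronger than a set level, cut at about -70% in these data; inconclusive = activity change between two set negative limits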; also: % is scaled to controls: 0 for no effect and ±100 for the full control effect
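Inhibition of cAMP made by TSHR-expressing cells under TSH stimulation (4nM final, EC80; 2 h, 37 deg C) is quantified with a one-step lysis HTRF kit, anti-cAMP cryptate versus cAMP-d2.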
GLP1R inv ag – inverse agonists of human GLP-1 receptor. P43220. HEK293 GLP-1R CRE-luciferase, luminescence, 24 h; GLP-1R form is constitutively active. Potency, µM (titrated, usually from 38.3 µM), for inactives: top-dose activity change, negative = inhibition, hits mostly inhibitors. hit rate 1.6% among 410,000; also: potency is read from the fitted curve at half-maximal effect; % is scaled to controls: 0 for no effect and ±100 for the full control effect; nearly all actives have a fitted effect of over 55% in size
Target sequence (P43220 whole entry, looked up): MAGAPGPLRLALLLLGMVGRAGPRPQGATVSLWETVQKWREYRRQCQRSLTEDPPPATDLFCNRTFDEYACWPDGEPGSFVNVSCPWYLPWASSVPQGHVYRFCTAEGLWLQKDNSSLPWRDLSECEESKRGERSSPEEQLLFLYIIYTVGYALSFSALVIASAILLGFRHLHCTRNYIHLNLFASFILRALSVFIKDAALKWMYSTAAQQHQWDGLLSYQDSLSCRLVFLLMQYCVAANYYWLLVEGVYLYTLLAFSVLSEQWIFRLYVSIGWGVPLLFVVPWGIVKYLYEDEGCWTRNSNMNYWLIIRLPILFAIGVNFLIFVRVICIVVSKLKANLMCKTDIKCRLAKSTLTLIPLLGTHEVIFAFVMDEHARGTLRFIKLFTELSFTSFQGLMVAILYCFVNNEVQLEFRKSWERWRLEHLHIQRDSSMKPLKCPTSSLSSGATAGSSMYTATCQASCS
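Cells are plated, allowed 12 hours at 37 deg C, then treated with compounds for 24 hr before luciferase detection reagent is added and luminescence is read after 12 min at room temperature. The HEK293 line carries constitutively active GLP-1R with a cAMP-responsive reporter.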
HEK293 tox – cytotoxic in the GLP-1 receptor inverse agonist counter-screen | Potency, µM (series often up to 38.3 µM), inactives show at the highest dose activity change, negative = inhibition, hits mostly inhibitors | hit rate 0.13% among 410,000 | HEK293 cAMP-luciferase reporter cells, luminescence, 24 h;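 also: loss of luciferase light is scored as toxicity; potency is read from the fitted curve at half-maximal effect; % is scaled to controls: 0 for no effect and ±100 for the full control effect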
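MLSMR compounds, 24 hr on cells at 37 deg C/5% CO2; luminescence after luciferase reagent (12 min RT). Inhibition counted as the undesired cytotoxic outcome.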
PTHR1 ag – agonists of human PTHR1 parathyroid hormone receptor | Q03431 | hit rate 0.075% among 410,000 | AID 743266 | HEK293 GP2 PTHR1 cells, GloSensor cAMP luminescence, 1 h | Potency, µM (top dose mostly 115 µM), without a hit: top-dose activation, usual class: activators; also: potency is read from the fitted curve at half-maximal effect; nearly all actives have a fitted effect of over 55% in size
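HEK-293-derived GP2 cells expressing PTHR1 and a GloSensor cAMP reporter, 3,000/well, plated overnight, given luciferin plus IBMX (each 0.5 mM as added) for 1 h at 37 °C, then compound for 1 h at 37 °C. Luminescence was read after 15 min at room temperature.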
GLP-1R agonist – agonists of human GLP-1 receptor; HEK293 GLP-1R CRE-luciferase, luminescence, 4-6 h; cells express a hypersensitive GLP-1R form; hit rate 0.007% among 380,000; Potency, µM (top dose mostly 45.6 µM), for the others: top-dose activation, actives largely listed as activators; P43220; also: potency is read from the fitted curve at half-maximal effect; % of control where 0% means no effect
Numbers without * were called inactive; i = inactive; ? = inconclusive; . = no result given; [ ] = remark or other dose. This is a sample that favours compounds with a hit; in the whole collection about 1.8% have one here. Unless noted, calls follow the shape of the dose curve; as a rule, active = well fitted curve in the direction sought with a large enough effect; inconclusive = small, poorly fitted or top-dose-only effect, or another doubt; inactive = no such curve, though single readings can be large; an effect the other way counts as inactive or inconclusive.

SMILES | TSHR antagonist | GLP1R inv ag | HEK293 tox | PTHR1 ag | GLP-1R agonist
Cc1ccc2c(c1)C1CN(C)CCC1N2C(=O)c1ccco1 (centres undefined) | 15.0 | -17.9% | -23.3% | i | 0.8%
CCN(CC)S(=O)(=O)c1ccc(NN=C(C#N)C#N)cc1 | -70.3* | ? | -9.5% | -33.3% | -22.1%
Cc1cccc(NP(=O)(Oc2ccccc2F)Oc2ccccc2F)c1 | -1.7 | 11.2µM* | ? | -2.7% | -16.9%
CCOC(=O)c1ccc(NC(=O)CSc2cc(=O)n(CC)c3ccccc23)cc1 | . | 8.8% | -3.2% | -9.1% | .
CCOc1c(Cl)cc(CNCCc2c[nH]c3ccccc23)cc1OC | 2.7 | ? | ? | i | 8.7%
O=C(Nc1cccc(C(F)(F)F)c1)C1CCCN1S(=O)(=O)c1cccc2nsnc12 (centres undefined) | . | ? | -5.1% | -30.0% | .
COc1ccc(-c2[nH]ncc2N=Nc2ccccc2)cc1 | -1.9 | -10.7% | ? | -1.6% | 8.3%
CCOc1cc(CNCCc2c[nH]c3ccccc23)cc(Cl)c1OCC | 4.9 | 11.2µM* | ? | i | -4.7%
O=c1nc(/C=C/c2ccc(Cl)cc2Cl)cc(C(F)(F)F)[nH]1 | -34.5 | 3.98µM* | -6.6% | -31.9% | -3.6%
CN1C(=O)C(=Cc2ccccc2OCc2ccccc2Cl)C(=O)N(C)C1=O | -0.4 | 10µM* | -21.6% | i | 10.3%
CC(Sc1ncnc2sccc12)C(=O)Nc1ccc(S(=O)(=O)N2CCOCC2)cc1 (centres undefined) | . | 77.7% | -6.7% | -29.2% | 25.2%
Cc1ccc(-c2nnc(N3CCC(C)CC3)c3ccccc23)cc1C | -6.4 | 2.51µM* | ? | -90.2% | 0.2%
O=c1[nH]c(=S)n(CCC2=CCCCC2)c(O)c1/C=N/Nc1ccccc1 | -5.3 | 4.47µM* | -23.4% | i | -3.2%
CC[C@H](OC(C)=O)C(C[C@H](C)NC)(c1ccccc1)c1ccccc1 | . | . | . | . | 8.6%[96 µM]
Cc1ccc(NP(=O)(Oc2ccccc2F)Oc2ccccc2F)cc1C | 15.9 | ? | -28.2% | i | 1.1%
C[C@]12CCC(=O)C=C1CC[C@@H]1[C@H]3CC[C@](C)(O)[C@@]3(C)CC[C@@H]12 | . | . | . | . | 11.8%[96 µM]
O=C(CF)NC(Nc1cccc2cccnc12)C(Cl)(Cl)Cl (centres undefined) | -23.1 | 10µM* | 1.4% | i | 2.1%
CCCCC[C@@H]1CCCCC[C@@H](O)C[C@@H](O)[C@H](O)/C=C/C(=O)O1 | . | -5.2% | 1.8% | -14.2% | 0.5%
O=C(C1CCN(c2ncnc3c2nc2n3CCCCC2)CC1)N1CCN(c2cccc(Cl)c2)CC1 | -31.7 | 8.91µM* | ? | -45.1% | -1.8%
CN1C2CCC1CC(OC(=O)c1cccc(O)c1)C2 (centres undefined) | . | ? | -6.8% | i | -1.6%
CCN(CC)C(=O)c1ccc(NC(=O)c2cn(-c3ccccc3)nc2-c2ccc(OC)cc2)cc1 | -10.5 | 4.47µM* | 2.8% | i | 9.5%
COc1cc(N=Nc2cccc(S(N)(=O)=O)c2)c2ccccc2c1N | -12.3 | ? | ? | i | 8.5%
Cc1ccccc1NC(=S)NC(NC(=O)CF)C(Cl)(Cl)Cl (centres undefined) | 23.1 | -18.9% | 2.7% | i | 5.2%
COCCCNC(=S)NCCCNc1nc2cc(C)cc(C)c2cc1C#N | -14.2 | 11.2µM* | -2.0% | -5.7% | 23.4%
C/C(=N\NP(=S)(c1ccccc1)c1ccccc1)c1ccc(O)cc1O | -0.6 | 11.2µM* | 12.7% | -4.4% | 16.1%
N#CC(C#N)=NNc1ccc([N+](=O)[O-])cc1 | -75.9* | 2.24µM* | ? | -0.9% | -10.4%
O=C(/C=C/c1cccc(Cl)c1)c1ccc([N+](=O)[O-])o1 | -80.9* | ? | ? | -47.4% | -15.8%
CC(C)CCn1c(N)c(C(=O)OCC2CCCO2)c2nc3ccccc3nc21 (centres undefined) | -0.2 | 3.98µM* | 253.7% | -25.3%[57.5 µM] | 0.3%

Screening data as filed in PubChem BioAssay.
